As usually defined, the inhibition is the drop in the measured response relative to a control, in per cent.

The source of these data is ChEMBL document CHEMBL1961873, “Compounds: GSK PKIS; Assays: Nanosyn kinase panel” (2012).

Experiment [1] addresses Mast/stem cell growth factor receptor Kit (Homo sapiens) (UniProt P10721). As to conditions: at 1 µM.
Experiment [2] deals with Mast/stem cell growth factor receptor Kit (Homo sapiens), P10721 [D816V]. As to conditions: at 0.1 µM.
The test system is the same in experiment [3]. As to conditions: at 1 µM.
The subject of experiment [4] is Mast/stem cell growth factor receptor Kit (Homo sapiens), P10721 [T670I]. Conditions: at 0.1 µM.
Experiment [5] has the same test system. As to conditions: at 1 µM.
Experiment [6] relates to Mast/stem cell growth factor receptor Kit (Homo sapiens), P10721 [V560G]. As to conditions: at 0.1 µM.
Sequence of Mast/stem cell growth factor receptor Kit (Homo sapiens), P10721 [V560G] (P10721 whole entry V560G): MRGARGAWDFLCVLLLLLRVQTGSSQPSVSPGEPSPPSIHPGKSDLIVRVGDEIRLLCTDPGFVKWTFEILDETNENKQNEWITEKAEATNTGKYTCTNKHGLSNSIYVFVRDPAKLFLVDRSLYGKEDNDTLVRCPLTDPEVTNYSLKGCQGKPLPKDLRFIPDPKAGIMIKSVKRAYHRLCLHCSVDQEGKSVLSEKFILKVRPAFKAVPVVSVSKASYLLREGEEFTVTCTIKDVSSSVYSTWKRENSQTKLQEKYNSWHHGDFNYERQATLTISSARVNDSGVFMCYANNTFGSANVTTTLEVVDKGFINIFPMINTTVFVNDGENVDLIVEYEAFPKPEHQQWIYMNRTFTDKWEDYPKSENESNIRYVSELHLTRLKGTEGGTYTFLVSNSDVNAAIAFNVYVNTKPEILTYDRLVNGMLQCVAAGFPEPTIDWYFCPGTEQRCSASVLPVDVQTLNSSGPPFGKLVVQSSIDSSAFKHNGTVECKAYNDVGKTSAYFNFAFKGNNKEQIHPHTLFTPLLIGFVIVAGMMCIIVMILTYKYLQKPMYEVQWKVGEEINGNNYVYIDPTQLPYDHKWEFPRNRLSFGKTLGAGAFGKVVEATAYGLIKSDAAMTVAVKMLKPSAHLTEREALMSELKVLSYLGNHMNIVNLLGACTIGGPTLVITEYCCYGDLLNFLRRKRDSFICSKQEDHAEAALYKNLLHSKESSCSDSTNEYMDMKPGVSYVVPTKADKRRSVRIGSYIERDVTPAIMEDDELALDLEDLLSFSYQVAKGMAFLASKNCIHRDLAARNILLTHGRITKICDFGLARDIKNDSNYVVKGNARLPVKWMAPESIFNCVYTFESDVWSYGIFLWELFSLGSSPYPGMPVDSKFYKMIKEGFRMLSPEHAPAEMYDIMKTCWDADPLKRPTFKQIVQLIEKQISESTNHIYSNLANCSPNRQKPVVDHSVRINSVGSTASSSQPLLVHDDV
Experiment [7] has the same test system. Conditions: at 1 µM.
The target in experiment [8] is Tyrosine-protein kinase Lck (Homo sapiens) (UniProt P06239). Conditions: at 0.1 µM.
Sequence of Tyrosine-protein kinase Lck (Homo sapiens) (P06239 2-509 limits assumed): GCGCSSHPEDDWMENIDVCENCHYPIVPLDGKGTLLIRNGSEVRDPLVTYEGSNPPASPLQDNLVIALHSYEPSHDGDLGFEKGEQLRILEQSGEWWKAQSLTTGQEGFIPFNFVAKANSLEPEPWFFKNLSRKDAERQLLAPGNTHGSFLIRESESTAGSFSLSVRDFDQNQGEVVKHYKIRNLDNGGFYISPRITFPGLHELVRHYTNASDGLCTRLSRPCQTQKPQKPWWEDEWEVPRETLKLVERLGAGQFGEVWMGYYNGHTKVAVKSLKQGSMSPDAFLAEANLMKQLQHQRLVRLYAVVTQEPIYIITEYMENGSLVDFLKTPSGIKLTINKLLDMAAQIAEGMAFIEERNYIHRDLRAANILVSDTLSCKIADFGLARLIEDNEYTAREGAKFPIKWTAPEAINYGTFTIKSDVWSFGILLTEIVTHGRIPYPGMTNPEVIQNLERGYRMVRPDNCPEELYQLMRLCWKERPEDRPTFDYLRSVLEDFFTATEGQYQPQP
For experiment [9] the target is unchanged. As to conditions: at 1 µM.
Experiment [10] addresses Leukocyte tyrosine kinase receptor (Homo sapiens) (UniProt P29376). As to conditions: at 0.1 µM.
Experiment [11] shares this target. As to conditions: at 1 µM.
Experiment [12] concerns the target Tyrosine-protein kinase Lyn (Homo sapiens) (UniProt P07948). As to conditions: at 0.1 µM.
For experiment [13] the target is unchanged. Conditions: at 1 µM.
Experiment [14] has the same target. Conditions: at 0.1 µM. The source holds these as a separate data set.
The target is the same in experiment [15]. As to conditions: at 1 µM. The source holds these as a separate data set.
Experiment [16] has as its target T1, Tyrosine-protein kinase Mer (Homo sapiens) (UniProt Q12866).
T1 sequence (whole entry): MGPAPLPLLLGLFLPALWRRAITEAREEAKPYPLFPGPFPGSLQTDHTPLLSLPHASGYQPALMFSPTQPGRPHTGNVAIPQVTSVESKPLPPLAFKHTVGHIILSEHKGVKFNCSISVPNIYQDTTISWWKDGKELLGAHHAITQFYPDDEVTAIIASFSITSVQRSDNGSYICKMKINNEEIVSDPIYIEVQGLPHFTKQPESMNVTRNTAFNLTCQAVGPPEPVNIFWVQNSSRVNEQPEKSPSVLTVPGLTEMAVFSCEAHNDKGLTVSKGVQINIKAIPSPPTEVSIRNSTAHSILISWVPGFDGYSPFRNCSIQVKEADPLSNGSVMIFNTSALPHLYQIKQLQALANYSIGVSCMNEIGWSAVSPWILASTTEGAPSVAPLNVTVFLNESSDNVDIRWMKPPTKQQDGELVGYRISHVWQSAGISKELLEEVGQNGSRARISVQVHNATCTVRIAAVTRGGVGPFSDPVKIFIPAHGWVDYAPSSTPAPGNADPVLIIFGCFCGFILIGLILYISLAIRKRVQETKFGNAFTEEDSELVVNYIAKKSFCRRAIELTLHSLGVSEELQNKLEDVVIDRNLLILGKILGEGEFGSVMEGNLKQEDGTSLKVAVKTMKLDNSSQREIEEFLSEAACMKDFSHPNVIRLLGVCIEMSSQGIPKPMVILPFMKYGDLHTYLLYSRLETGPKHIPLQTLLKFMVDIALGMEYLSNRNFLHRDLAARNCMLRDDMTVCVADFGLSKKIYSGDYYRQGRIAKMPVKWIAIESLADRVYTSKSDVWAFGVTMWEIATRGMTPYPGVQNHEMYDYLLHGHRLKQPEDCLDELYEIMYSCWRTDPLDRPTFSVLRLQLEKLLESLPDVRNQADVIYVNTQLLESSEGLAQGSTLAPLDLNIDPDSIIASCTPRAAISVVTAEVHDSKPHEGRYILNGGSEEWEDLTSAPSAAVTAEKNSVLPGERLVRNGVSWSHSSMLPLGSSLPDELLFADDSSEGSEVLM
Conditions: at 0.1 µM.

The target in experiment [17] is T1, Tyrosine-protein kinase Mer (Homo sapiens). As to conditions: at 1 µM.
For experiment [18], the target named is Hepatocyte growth factor receptor (Homo sapiens) (UniProt P08581). Conditions: at 0.1 µM.
Sequence of Hepatocyte growth factor receptor (Homo sapiens) (P08581 whole entry): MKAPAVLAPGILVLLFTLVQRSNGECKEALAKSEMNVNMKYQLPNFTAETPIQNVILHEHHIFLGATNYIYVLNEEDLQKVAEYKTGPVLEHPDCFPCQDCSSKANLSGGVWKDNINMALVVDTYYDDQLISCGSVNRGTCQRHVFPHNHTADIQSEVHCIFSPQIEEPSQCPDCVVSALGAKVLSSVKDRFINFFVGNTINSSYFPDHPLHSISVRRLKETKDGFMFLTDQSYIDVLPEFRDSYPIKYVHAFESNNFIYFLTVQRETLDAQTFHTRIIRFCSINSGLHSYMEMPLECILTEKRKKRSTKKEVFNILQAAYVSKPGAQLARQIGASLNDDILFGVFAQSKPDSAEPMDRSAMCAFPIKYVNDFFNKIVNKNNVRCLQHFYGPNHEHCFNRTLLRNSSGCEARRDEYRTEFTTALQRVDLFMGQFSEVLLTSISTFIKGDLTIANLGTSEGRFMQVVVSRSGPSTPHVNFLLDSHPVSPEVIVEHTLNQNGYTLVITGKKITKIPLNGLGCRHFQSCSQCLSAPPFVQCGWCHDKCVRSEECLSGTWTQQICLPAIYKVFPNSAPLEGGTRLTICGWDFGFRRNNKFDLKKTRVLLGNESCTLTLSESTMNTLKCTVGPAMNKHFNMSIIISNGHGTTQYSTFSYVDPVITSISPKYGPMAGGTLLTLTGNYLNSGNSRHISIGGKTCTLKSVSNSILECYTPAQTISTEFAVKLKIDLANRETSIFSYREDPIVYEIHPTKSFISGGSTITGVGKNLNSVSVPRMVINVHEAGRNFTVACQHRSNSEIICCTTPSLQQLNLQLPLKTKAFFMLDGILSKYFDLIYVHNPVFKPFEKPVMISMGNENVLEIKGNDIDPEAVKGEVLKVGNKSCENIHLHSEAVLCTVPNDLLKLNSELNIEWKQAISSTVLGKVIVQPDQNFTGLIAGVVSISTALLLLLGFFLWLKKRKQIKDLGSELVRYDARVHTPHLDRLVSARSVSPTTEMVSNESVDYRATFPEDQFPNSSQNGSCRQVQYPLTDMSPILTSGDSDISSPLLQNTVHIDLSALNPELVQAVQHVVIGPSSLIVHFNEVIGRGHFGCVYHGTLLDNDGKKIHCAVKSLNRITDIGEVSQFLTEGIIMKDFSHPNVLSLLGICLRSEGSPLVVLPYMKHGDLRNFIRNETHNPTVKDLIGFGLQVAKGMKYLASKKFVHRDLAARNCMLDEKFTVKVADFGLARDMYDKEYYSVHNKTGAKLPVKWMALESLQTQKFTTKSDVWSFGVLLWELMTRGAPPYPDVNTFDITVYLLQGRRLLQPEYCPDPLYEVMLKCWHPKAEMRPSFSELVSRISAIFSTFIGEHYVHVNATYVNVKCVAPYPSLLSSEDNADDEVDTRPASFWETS
Experiment [19] has the same target. Conditions: at 1 µM.
Experiment [20] deals with T2, Muscle, skeletal receptor tyrosine-protein kinase (Homo sapiens) (UniProt O15146).
T2 sequence (whole entry): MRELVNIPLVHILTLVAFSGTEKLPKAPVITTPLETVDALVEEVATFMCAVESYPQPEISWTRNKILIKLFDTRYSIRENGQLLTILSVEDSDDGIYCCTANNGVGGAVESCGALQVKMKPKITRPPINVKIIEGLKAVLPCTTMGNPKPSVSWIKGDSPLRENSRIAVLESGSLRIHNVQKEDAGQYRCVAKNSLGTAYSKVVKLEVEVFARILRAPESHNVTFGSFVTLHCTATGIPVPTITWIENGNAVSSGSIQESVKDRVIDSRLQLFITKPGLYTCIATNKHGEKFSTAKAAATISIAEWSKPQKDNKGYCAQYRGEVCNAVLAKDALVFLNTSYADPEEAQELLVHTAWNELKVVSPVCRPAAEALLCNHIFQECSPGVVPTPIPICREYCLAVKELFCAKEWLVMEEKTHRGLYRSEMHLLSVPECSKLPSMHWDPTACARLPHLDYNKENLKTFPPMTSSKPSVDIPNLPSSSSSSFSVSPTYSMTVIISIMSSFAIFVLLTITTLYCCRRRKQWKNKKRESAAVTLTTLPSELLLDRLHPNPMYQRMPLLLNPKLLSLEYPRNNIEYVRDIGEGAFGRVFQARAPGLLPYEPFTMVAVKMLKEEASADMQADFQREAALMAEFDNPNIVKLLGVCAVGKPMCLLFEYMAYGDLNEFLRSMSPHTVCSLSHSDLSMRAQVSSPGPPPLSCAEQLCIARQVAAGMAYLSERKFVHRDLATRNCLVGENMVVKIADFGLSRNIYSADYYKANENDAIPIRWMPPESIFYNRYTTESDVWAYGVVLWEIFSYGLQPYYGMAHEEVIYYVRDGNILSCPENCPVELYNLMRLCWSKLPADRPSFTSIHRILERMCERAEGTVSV
Conditions: at 0.1 µM.

Sequence of Leukocyte tyrosine kinase receptor (Homo sapiens) (P29376 whole entry): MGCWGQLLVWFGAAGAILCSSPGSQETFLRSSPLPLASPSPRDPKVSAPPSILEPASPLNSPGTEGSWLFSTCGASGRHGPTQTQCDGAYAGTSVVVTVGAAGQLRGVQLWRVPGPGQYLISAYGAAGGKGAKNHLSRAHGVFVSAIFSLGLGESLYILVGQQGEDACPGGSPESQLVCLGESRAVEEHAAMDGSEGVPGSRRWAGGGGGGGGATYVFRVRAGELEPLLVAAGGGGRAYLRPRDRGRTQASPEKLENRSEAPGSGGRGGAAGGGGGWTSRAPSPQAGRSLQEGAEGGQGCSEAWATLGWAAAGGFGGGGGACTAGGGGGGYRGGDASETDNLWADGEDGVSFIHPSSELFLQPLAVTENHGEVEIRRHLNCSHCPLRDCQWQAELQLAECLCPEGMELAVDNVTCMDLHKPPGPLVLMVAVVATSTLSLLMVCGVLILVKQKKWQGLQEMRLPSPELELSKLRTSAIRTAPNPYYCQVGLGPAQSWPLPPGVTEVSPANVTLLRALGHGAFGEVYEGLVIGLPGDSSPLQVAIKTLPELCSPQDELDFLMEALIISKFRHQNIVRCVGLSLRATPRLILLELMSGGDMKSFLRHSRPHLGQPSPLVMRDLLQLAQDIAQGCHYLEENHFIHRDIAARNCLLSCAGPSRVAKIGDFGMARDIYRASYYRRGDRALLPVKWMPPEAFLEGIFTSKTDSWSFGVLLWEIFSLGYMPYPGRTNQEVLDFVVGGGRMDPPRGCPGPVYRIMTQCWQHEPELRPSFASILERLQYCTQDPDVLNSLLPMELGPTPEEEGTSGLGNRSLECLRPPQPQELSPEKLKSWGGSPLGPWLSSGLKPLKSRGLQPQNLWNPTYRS
Sequence of Mast/stem cell growth factor receptor Kit (Homo sapiens), P10721 [D816V] (P10721 whole entry D816V): as the sequence (P10721 whole entry V560G) above, with G560V, D816V counted along it
Sequence of Mast/stem cell growth factor receptor Kit (Homo sapiens) (P10721 whole entry): as the sequence (P10721 whole entry V560G) above, with G560V counted along it
Sequence of Mast/stem cell growth factor receptor Kit (Homo sapiens), P10721 [T670I] (P10721 whole entry T670I): as the sequence (P10721 whole entry V560G) above, with G560V, T670I counted along it
Sequence of Tyrosine-protein kinase Lyn (Homo sapiens) (P07948 2-512 limits assumed): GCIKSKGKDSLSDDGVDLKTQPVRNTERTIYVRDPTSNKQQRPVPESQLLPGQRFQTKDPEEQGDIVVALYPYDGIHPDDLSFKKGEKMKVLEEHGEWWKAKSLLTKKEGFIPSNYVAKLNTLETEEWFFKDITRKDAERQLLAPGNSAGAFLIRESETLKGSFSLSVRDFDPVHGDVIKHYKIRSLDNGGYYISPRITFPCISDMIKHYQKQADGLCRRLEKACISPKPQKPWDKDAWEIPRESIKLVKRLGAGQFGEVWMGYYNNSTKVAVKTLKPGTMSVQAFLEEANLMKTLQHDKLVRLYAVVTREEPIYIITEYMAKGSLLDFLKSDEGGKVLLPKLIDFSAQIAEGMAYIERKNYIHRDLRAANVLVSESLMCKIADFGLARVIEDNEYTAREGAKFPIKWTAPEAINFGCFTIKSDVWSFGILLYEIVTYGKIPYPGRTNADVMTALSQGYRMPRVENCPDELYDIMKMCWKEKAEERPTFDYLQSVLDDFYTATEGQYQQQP

Regarding `Cc1cccc2c1NC(=O)/C2=N\Nc1ccc(S(N)(=O)=O)cc1`, the inhibition was 34.3% in experiment [1]; 1.59% in experiment [2]; -1.26% in [3]; 6.87% in experiment [4]; 7.06% in experiment [5]; 2.17% in experiment [6]. Moreover, the inhibition in experiment [7] was determined as 6.53%; in experiment [8], 1.96%; in experiment [9], 2.95%; in experiment [10], 2.01%; in [11], 2%; in experiment [12], 3.38%. In addition, the inhibition was 5.9% in experiment [13]; 1.15% in experiment [14]; 2.52% in experiment [15]; 1.25% in [16]; 2.98% in experiment [17]; 4.07% in experiment [18]. Moreover, the results for the inhibition in [19] and in [20] were -0.51% and 2.77%, respectively.
In the case of `CCn1c(-c2nonc2N)nc2ccccc21`, the inhibition in experiment [1] is 4.28%; in experiment [2], 1.78%; in experiment [3], -1.08%; in experiment [4], 2.82%; in [5], 0.55%; in experiment [6], 1.72%. Besides, the inhibition came out at 1.6% in experiment [7]; 0.68% in experiment [8]; 3.03% in experiment [9]; 5.66% in experiment [10]; 1.66% in experiment [11]; 3.33% in [12]. Further, the inhibition in [13] was 2.16%; in experiment [14] it was 2.02%; in experiment [15], 0.98%; in [16] it was -0.11%; in experiment [17], 1.81%; in experiment [18], 5.36%. For the same compound, the inhibition in experiment [19] worked out at 2.36%; in experiment [20] it was 3.36%.
Regarding `CCc1nn2ncccc2c1-c1ccnc(NC2CC2)n1`, the inhibition in experiment [1] came out at 7.72%; in experiment [2], 0.04%; in experiment [3] it was 1.83%; in experiment [4] it was 1.32%; in experiment [5] it was 2.12%; in [6], 0.78%. The inhibition turned out to be 3.12% in experiment [7]; 2.82% in experiment [8]; 6.75% in experiment [9]; 3.02% in experiment [10]; 3.47% in experiment [11]; 2.13% in experiment [12]. Further, the inhibition in [13] was found to be 2.84%; in experiment [14] it was 2.22%; in experiment [15], 3.39%; in experiment [16], 3.92%; in [17], 4.58%; in [18] it was 6.93%. For the same compound, the inhibition is 4.86% in experiment [19] and 1.52% in experiment [20].
Turning to `COc1cc2ncn(-c3cc(OCc4ccccc4C(F)(F)F)c(C(=O)N(C)C)s3)c2cc1OC`, the inhibition in experiment [1] is 3.36%; in experiment [2], 0.31%; in experiment [3] it was 3.99%; in [4], -0.65%; in experiment [5], 1.38%; in [6], -2.81%. For the same compound, the inhibition in [7] was 1.25%; in [8], 2.04%; in experiment [9], 11.2%; in experiment [10], 1.37%; in experiment [11], 1.07%; in [12], 0.76%. The inhibition in experiment [13] came to 10.9%; in [14] it was 0.93%; in experiment [15] it was 8.58%; in experiment [16], 1.59%; in experiment [17], 2.36%; in experiment [18], 1.4%. For the same compound, the inhibition in experiment [19] was -4.49%; in experiment [20], -0.19%.
Take `N#Cc1c(NC(=O)CN2CCOCC2)sc2c1CCCC2`: the inhibition came to 7.99% in experiment [1]; 3.63% in experiment [2]; 3.93% in [3]; 4.93% in experiment [4]; 3.32% in experiment [5]; 2.47% in experiment [6]. Further, the inhibition in experiment [7] was determined as 3.82%; in experiment [8], 1.87%; in experiment [9], 4.64%; in [10] it was 4.93%; in [11], 4.38%; in experiment [12] it was 4.72%. The inhibition in experiment [13] is 7.89%; in [14], 2.92%; in experiment [15], 5.26%; in [16] it was 1.87%; in [17], 4.98%; in experiment [18] it was 7.91%. Also, the figures for the inhibition in experiment [19] and in experiment [20] were 13% and 2.41%, respectively.
Take `COc1ccc(-c2nn3ncccc3c2-c2ccnc(Nc3ccc4c(c3)OCCO4)n2)cc1`: the inhibition in experiment [1] is 85.2%; in experiment [2], -1.73%; in experiment [3] it was 0.8%; in [4] it was 3.74%; in [5], 34.7%; in [6], 9.03%. The inhibition turned out to be 61.7% in experiment [7]; 34.8% in experiment [8]; 66.8% in [9]; 3.69% in experiment [10]; 23.5% in experiment [11]; 13.8% in experiment [12]. Besides, the inhibition in experiment [13] was 60.4%; in [14] it was 9.96%; in experiment [15] it was 55.4%; in experiment [16] it was -0.06%; in [17], 12.9%; in experiment [18], -1.3%. The inhibition in [19] is 8.57%; in experiment [20], -0.81%.
With `CC1=C(C(=O)Nc2cc(Cl)c3[nH]ncc3c2)C(c2ccc(C(F)(F)F)cc2)CC(=O)N1` (stereo not given), the inhibition in experiment [1] is 0.36%; in [2] it was 4.84%; in experiment [3], 6.4%; in experiment [4] it was 2.93%; in experiment [5], 4.07%; in [6] it was -1.27%. Besides, the inhibition in [7] was -0.62%; in experiment [8], 4.9%; in experiment [9] it was 27.1%; in experiment [10], 2.35%; in experiment [11] it was 3.88%; in experiment [12] it was 5.29%. In addition, the inhibition in experiment [13] worked out at 10.9%; in experiment [14], 3.46%; in experiment [15], 9.12%; in experiment [16], 1.72%; in experiment [17] it was 0.92%; in experiment [18], 0.14%. Also, the inhibition in experiment [19] was 4.94%; in experiment [20] it was 50.2%.
